# HSF1 inhib – HSF1 inhibition | activity change, negative = inhibition, % at 7.5 µM (by protocol) | 300,000 compounds, 0.77% hits | AID 2098 | NIH3T3-HGL HSE-luciferase, MG132-induced, luminescence 8 h; stronger effect = lower value;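 active = more than half of replicate wells show activity change below -50%, luminescence cut by over half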;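 also: luciferase reports HSF-1 transcriptional activity via heat shock element; 0% = median of DMSO wells and -100% = zero luminescence signal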
# HSF1 activator – increases HSF-1 driven luciferase reporter signal. AID 504408. 300,000 compounds, 1.7% hits. activation, % at 9 µM. NIH3T3-HGL HSF-1 luciferase reporter, MG132, 8 h; 100% = twice DMSO control signal;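 active = mean replicate activation of at least 50% with a set share of replicates each reaching 50%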;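 also: 0% = median of the neutral control wells and 100% = twice that signal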
# TROY NFkB inh – inhibitors of TROY-dependent NF-kB signaling. Q293 LMP1-TROYcd NF-kB luciferase reporter, 4 h. inhibition, % at 10 µM. 360,000 compounds, 0.98% hits. AID 1347056;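 active = compounds whose plate-normalised and pattern-corrected inhibition of the luciferase reporter signal at the single screening dose is 50% or more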
# HSP90 inh – HSP90 refolding inhibition in rabbit reticulocyte lysate; luciferase refolding luminescence, 3 h; inhibition, % at 5.6 µM; 290,000 compounds, 0.91% hits;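 active = inhibition above the screen-wide mean plus 3 SD, computed separately per campaign, cut at about 16% in these data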;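 also: 0% = DMSO wells and 100% = 60 µM geldanamycin wells; inhibitors lower the luminescence because luciferase stays unfolded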
# TWEAK Fn14 block – inhibitors of TWEAK-Fn14 interaction signaling; TWEAK-stimulated Fn14 reporter cells, luciferase luminescence, 8 h; inhibition, % at 10 µM; 360,000 compounds, 2% hits; in the data active = inhibition above about 50%
# EBV LMP1 NFkB – reduces LMP1-driven NF-kappaB luciferase signal; 350,000 compounds, 0.69% hits; LMP1-induced NF-kappaB luciferase reporter cells, luminescence; inhibition, % at 12.5 µM; in the data active = inhibition above about 41%;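 also: 0% = neutral control wells and 100% = reference inhibitor control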
# * = called active by the depositor; . = no result shown. Rows were chosen to be rich in hits. Some 4.7% of all compounds tested hit in one or more screens of this group.
SMILES,HSF1 inhib,HSF1 activator,TROY NFkB inh,HSP90 inh,TWEAK Fn14 block,EBV LMP1 NFkB
C/C(=N\O)c1ccc2c3c([nH]c2c1)CCCC3,60.7,93.0*,-36.8,-2.0,-5.0,-7.5
COc1cc(NS(=O)(=O)c2ccc(NC(=S)NC(=O)/C=C/c3ccc(OC)c(OC)c3)cc2)ncn1,-55.0*,-65.1,23.2,0.0,-1.4,-1.5
CCSC1(SCC)N=C(N)C2(C#N)C(c3ccc(OC)c(OC)c3OC)C12C#N (stereo not given),149.0,197.8*,47.9,.,47.1,15.3
O=c1[nH]c(=O)n([C@H]2C[C@H](O)[C@@H](CO)O2)cc1F,-2.9,-12.7,-6.3,1.2,-3.3,50.0*
Cc1ccc(C)c(S(=O)(=O)N2CCCCC2CCNC(=O)C(=O)NCCc2ccco2)c1 (stereo not given),19.9,53.7*,3.5,.,-0.7,2.2
O=C(Nc1nc(-c2ccc(S(=O)(=O)N3CCCC3)cc2)cs1)C1COc2ccccc2O1 (stereo not given),-14.8,-9.1,36.7,0.4,60.8*,6.2
O=C(N[C@H](CO)Cc1ccccc1)[C@H]1O[C@@H](n2ccc(=O)[nH]c2=O)[C@H](O)[C@@H]1O,.,.,1.6,.,-3.4,.
COC(=O)c1ccc(NC(=O)Nc2ccccc2C)cc1,15.3,18.2,-48.4,5.1,-29.8,-20.5
Cn1nnnc1Sc1ncnc2scc(-c3cccc4ccccc34)c12,.,.,29.3,.,60.2*,5.0
Cc1ccc(Nc2cc(C)nn2-c2nc(C)cc(C)n2)cc1,-1.0,-23.0,2.7,3.1,-5.0,12.9
Nc1c(S(=O)(=O)c2cccs2)c2nc3ccccc3nc2n1Cc1cccs1,0.5,3.2,69.8*,1.7,24.5,-30.0
O=C(NC(=S)N1CCCCC1c1cccnc1)c1ccc(F)cc1 (stereo not given),2.4,2.6,73.4*,-3.8,5.5,8.5
COc1cc(/C=N/NC(=O)COc2ccc(Cl)cc2)ccc1OS(=O)(=O)c1ccc(C)cc1,1.2,-3.2,5.2,-0.1,-13.7,-5.4
CN1CCN(c2cc(-c3ccc4ccccc4c3)nc3ccnn23)CC1,.,.,-1.2,.,-7.0,.
NC(=O)c1cc2cc(Br)ccc2oc1=NCc1ccccc1,142.4,190.1*,-5.9,4.9,13.3,0.2
Cc1ccc2c(CN3CCN(c4ccc(Cl)c(Cl)c4)CC3)cc(=O)oc2c1,.,.,17.2,.,-17.7,.
CCN(CC)c1ccc(S(=O)(=O)Nc2cc(Cl)ccc2Cl)cc1NC(=S)NC(=O)C1CCCC1,3.3,33.0,23.1,11.2,41.6,7.6
Cc1cccc(C)c1NC(=O)C1c2ccccc2OCC(=O)N1Cc1ccccc1 (stereo not given),.,.,-11.1,.,13.2,.
CCS(=O)(=O)c1nc(S(=O)(=O)c2ccc(C)cc2)c(N2CCC(C)CC2)s1,-88.9*,-91.5,-4.3,3.3,20.7,-1.1
Cc1cccc(OCC(=O)Nc2cc(C)ccc2O)c1,130.2,180.6*,-14.5,-1.1,1.4,-7.2
NC(=O)CC(NC(=O)c1ccc(Br)cc1)c1ccc(N2CCC(Cc3ccccc3)CC2)c([N+](=O)[O-])c1 (stereo not given),6.1,11.9,-3.5,0.8,18.4,8.8
N#Cc1ccc(Nc2nc(-c3ccc(O)cc3O)cs2)cc1C(F)(F)F,.,.,67.3*,.,85.8*,5.7
NC(=O)c1ccc2nc(NC(=O)c3ccc(N)cc3)sc2c1,10.5,-0.5,-29.5,4.2,-7.2,-19.9
Fc1cccc(Nc2c3c(nc4ccccc24)CCC3)c1,-9.9,10.8,13.4,2.3,-69.5,-4.1
CCOc1ccc(-c2[nH]ncc2-c2ccc(OC)c(OC)c2)c(O)c1,.,.,29.3,-0.1,28.7,0.0
O=C1c2ccccc2OC2(C=Cc3ccccc3O2)N1Cc1ccccc1 (stereo not given),2.2,-2.2,.,-0.5,76.0*,-6.1
COc1ccc(/C=C2\NC(=O)C(C=NCc3ccccc3)=C2O)cc1,6.9,25.4,-13.3,-3.0,-6.4,-10.4
CCOCCCNC(=O)C(NC(=O)c1ccc(NC(C)=O)cc1)c1ccc(C)cc1 (stereo not given),4.8,-6.0,13.7,1.3,1.6,-0.5
CCN(CC)CCCNc1nc(CN2CCOCC2)nc2sc3c(c12)CCC3,-2.5,-4.4,-9.0,3.2,5.7,3.1
